Laboratory results: PubChem BioAssay (EPA / NIEHS)
Inconclusive results are not listed. Some structures have more than one record in an assay (separate samples or runs), and their calls can disagree. Calls of active or inactive are those of the source. How the source made its calls: active means hit-call score of the fitted dose curve at least 0.9, where 1 is the maximum; inconclusive means response in the unintended direction; inactive means score below 0.9.

Target: Cellular tumor antigen p53 (Homo sapiens) (UniProt P04637)
Sequence (P04637 whole entry, looked up): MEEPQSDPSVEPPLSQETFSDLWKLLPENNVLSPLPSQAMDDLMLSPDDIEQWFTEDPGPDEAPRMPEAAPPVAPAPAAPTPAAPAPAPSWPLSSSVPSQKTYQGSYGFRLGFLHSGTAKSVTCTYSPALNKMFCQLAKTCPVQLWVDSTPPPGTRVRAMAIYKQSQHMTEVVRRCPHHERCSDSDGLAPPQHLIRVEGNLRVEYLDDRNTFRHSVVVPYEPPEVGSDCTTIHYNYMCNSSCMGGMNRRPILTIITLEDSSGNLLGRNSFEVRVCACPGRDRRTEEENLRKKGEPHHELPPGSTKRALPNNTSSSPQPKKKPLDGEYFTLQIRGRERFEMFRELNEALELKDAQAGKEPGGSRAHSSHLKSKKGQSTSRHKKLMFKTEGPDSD
Experiment: TOX21_p53_BLA_p5_ratio: Tox21 HCT-116 p53 Agonism Beta-lactamase Assay, Ratio, Phase 5 (AID 2283599)
In short: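 HCT-116 p53-bla cells (4000/well) plated 5 h, dosed with compound (217-fold DMSO dilution) for 16 h at 37 C; CCF4-AM substrate 2 h at room temperature. Activity is the 460/530 nm emission ratio (405 nm excitation), fitted in gain-of-signal direction versus DMSO.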

SMILES	outcome	AC50
CCCCN1C=CN(C)C1	inactive	
O=C(O)c1c(Cl)cccc1Cl	inactive	
CC[N+](CC)(CC)CCOc1cccc(OCC[N+](CC)(CC)CC)c1OCC[N+](CC)(CC)CC	inactive	
CCOC(=O)[C@H](CCc1ccccc1)N[C@@H](C)C(=O)N1C(=O)N(C)C[C@H]1C(=O)O	inactive	
Nc1ncnc2c1ncn2[C@H]1CC[C@@H](CO)O1	inactive	
Cc1nc2n(c(=O)c1CCN1CCC(c3noc4cc(F)ccc34)CC1)CCC[C@H]2O	inactive	
C1COC1	inactive	
CC[C@@]1(O)C[C@@H]2CN(CCc3c([nH]c4ccccc34)[C@@](C(=O)OC)(c3cc4c(cc3OC)N(C)[C@H]3[C@@](O)(C(=O)OC)[C@H](OC(C)=O)[C@]5(CC)C=CCN6CC[C@]43[C@@H]65)C2)C1	inactive	17.3 nM (active)
O=c1[nH]c2ccc(Cl)cc2o1	inactive	
O=c1[nH]c(=O)n([C@H]2C[C@H](O)[C@@H](CO)O2)cc1Br	inactive	
Cn1c(=O)c2c(ncn2CC(O)CO)n(C)c1=O (stereo not drawn)	inactive	
Nc1nc(/C(=C/CC(=O)O)C(=O)N[C@@H]2C(=O)N3C(C(=O)O)=CCS[C@H]23)cs1	inactive	
C[N+](C)(C)CC[N+]1(C)Cc2c(Cl)c(Cl)c(Cl)c(Cl)c2C1	inactive	
Cc1cc(C(=O)O)ccc1[N+](=O)[O-]	inactive	
O.O=C([O-])CC([S-])C(=O)[O-].[Au+].[Na+].[Na+] (stereo not drawn)	inactive	
O=C1c2ccccc2-c2ccccc21	inactive	
CC(C)Cc1nccs1	inactive	
BrCCCCCBr	inactive	

SMILES	outcome	AC50
O=[N+]([O-])c1ccccc1CCO	inactive	
NS(=O)(=O)c1cc2c(cc1C(F)(F)F)NCNS2(=O)=O	inactive	
CC[C@H](CC[C@@H](C)[C@H]1CC[C@H]2[C@@H]3CC=C4C[C@@H](O)CC[C@]4(C)[C@H]3CC[C@]12C)C(C)C	inactive	
CCC(C)SSC(C)CC (stereo not drawn)	inactive	
CC(=O)c1ccc2c(c1)N(CCCN(C)C)c1ccccc1S2	inactive	
ClC/C=C/CCl	inactive	
ClCC=CCCl	inactive	
CCCC(=O)OC(=O)CCC	inactive	
BrC/C=C/CBr	inactive	
Cc1ncc(CO)c(C=O)c1O	inactive	
Cc1ccc2c(c1)c1c3n2CCNC3CCC1 (stereo not drawn)	inactive	
O=C(O)CNCC(=O)O	inactive	
SCCCCCCCCS	inactive	
CC(C)(C)C(=O)CC(=O)C(C)(C)C	inactive	
CS(=O)(=O)OCCCNCCCOS(C)(=O)=O	inactive	
CN(C)CC/C=C1/c2ccccc2COc2ccc(CC(=O)O)cc21	inactive	
CC(=C(CCOC(=O)C(C)C)SSC(CCOC(=O)C(C)C)=C(C)N(C=O)Cc1cnc(C)nc1N)N(C=O)Cc1cnc(C)nc1N	inactive	

Test system: not listed separately
Experiment: TOX21_p53_BLA_p5_viability: Viability Assessment in the Tox21 HCT-116 p53 Agonism Beta-lactamase Assay, Phase 5 (AID 2283600)
In short: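 Compounds, pinned from DMSO at 217-fold dilution, were left on the cells for 16 h. The viability endpoint was ATP content measured by CellTiter-Glo luminescence, where falling signal reflects cytotoxicity.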

SMILES	outcome
CCCCN1C=CN(C)C1	inactive
CCOC(=O)[C@H](CCc1ccccc1)N[C@@H](C)C(=O)N1C(=O)N(C)C[C@H]1C(=O)O	inactive
Nc1ncnc2c1ncn2[C@H]1CC[C@@H](CO)O1	inactive
Cc1nc2n(c(=O)c1CCN1CCC(c3noc4cc(F)ccc34)CC1)CCC[C@H]2O	inactive
C1COC1	inactive
CC[C@@]1(O)C[C@@H]2CN(CCc3c([nH]c4ccccc34)[C@@](C(=O)OC)(c3cc4c(cc3OC)N(C)[C@H]3[C@@](O)(C(=O)OC)[C@H](OC(C)=O)[C@]5(CC)C=CCN6CC[C@]43[C@@H]65)C2)C1	inactive
O=c1[nH]c2ccc(Cl)cc2o1	inactive
O=c1[nH]c(=O)n([C@H]2C[C@H](O)[C@@H](CO)O2)cc1Br	inactive
C[N+](C)(C)CC[N+]1(C)Cc2c(Cl)c(Cl)c(Cl)c(Cl)c2C1	inactive
BrCCCCCBr	inactive
O=[N+]([O-])c1ccccc1CCO	inactive
NS(=O)(=O)c1cc2c(cc1C(F)(F)F)NCNS2(=O)=O	inactive
CC[C@H](CC[C@@H](C)[C@H]1CC[C@H]2[C@@H]3CC=C4C[C@@H](O)CC[C@]4(C)[C@H]3CC[C@]12C)C(C)C	inactive
CCC(C)SSC(C)CC (stereo not drawn)	inactive
ClC/C=C/CCl	inactive
CCCC(=O)OC(=O)CCC	inactive
BrC/C=C/CBr	inactive
O=C(CCc1ccc(O)cc1)c1c(O)cc(O)cc1O	inactive
Cc1ncc(CO)c(C=O)c1O	inactive
O=C(O)CNCC(=O)O	inactive
CS(=O)(=O)OCCCNCCCOS(C)(=O)=O	inactive
CN(C)CC/C=C1/c2ccccc2COc2ccc(CC(=O)O)cc21	inactive
CC(=C(CCOC(=O)C(C)C)SSC(CCOC(=O)C(C)C)=C(C)N(C=O)Cc1cnc(C)nc1N)N(C=O)Cc1cnc(C)nc1N	inactive
C=CC(=O)OCCCl	inactive

Target: Cellular tumor antigen p53 (Homo sapiens) (UniProt P04637)
Experiment: TOX21_p53_BLA_p4_ratio: Tox21 HCT-116 p53 Agonism Beta-lactamase Assay, Ratio, Phase 4 (AID 2283601)
In short: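 HCT-116 p53 beta-lactamase reporter cells (4000/well) preincubated 5 h, then compound (217-fold dilution of DMSO stock) for 16 h at 37C. CCF4-AM substrate added 2 h at room temperature; 460/530 nm emission ratio fitted upward versus DMSO.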

SMILES	outcome
O=C(O)c1c(Cl)cccc1Cl	inactive
CC[N+](CC)(CC)CCOc1cccc(OCC[N+](CC)(CC)CC)c1OCC[N+](CC)(CC)CC	inactive
Nc1ncnc2c1ncn2[C@H]1CC[C@@H](CO)O1	inactive
Cc1nc2n(c(=O)c1CCN1CCC(c3noc4cc(F)ccc34)CC1)CCC[C@H]2O	inactive
O=c1[nH]c2ccc(Cl)cc2o1	inactive
O=c1[nH]c(=O)n([C@H]2C[C@H](O)[C@@H](CO)O2)cc1Br	inactive
Cn1c(=O)c2c(ncn2CC(O)CO)n(C)c1=O (stereo not drawn)	inactive
C[N+](C)(C)CC[N+]1(C)Cc2c(Cl)c(Cl)c(Cl)c(Cl)c2C1	inactive
BrCCCCCBr	inactive
CC[C@H](CC[C@@H](C)[C@H]1CC[C@H]2[C@@H]3CC=C4C[C@@H](O)CC[C@]4(C)[C@H]3CC[C@]12C)C(C)C	inactive
CCC(C)SSC(C)CC (stereo not drawn)	inactive
ClCC=CCCl	inactive
CCCC(=O)OC(=O)CCC	inactive
O=C(CCc1ccc(O)cc1)c1c(O)cc(O)cc1O	inactive
Cc1ncc(CO)c(C=O)c1O	inactive
CS(=O)(=O)OCCCNCCCOS(C)(=O)=O	inactive
CN(C)CC/C=C1/c2ccccc2COc2ccc(CC(=O)O)cc21	inactive
CC(=C(CCOC(=O)C(C)C)SSC(CCOC(=O)C(C)C)=C(C)N(C=O)Cc1cnc(C)nc1N)N(C=O)Cc1cnc(C)nc1N	inactive
